# Among all 5,500 compounds or so, about 2,000 (36%) were called active. About 18% were inconclusive and are not listed. The list shows a part of the results. Values without a mark were called inactive. No stated cut-off is given here; in the data, active means normalized growth mostly below about 0.91 (no sharp cut-off); inconclusive means no clear call, values can overlap the other calls; inactive means mostly above about 0.92.
# Experiment: chemical genetic growth profiling, strain panel (AID 1159580);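 further: tested at 20 µM; growth read once vehicle control cultures reached saturation at 30 °C; 1 = growth at the plate median or of vehicle wells; lower values mean less growth of the strain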
# Details: S. cerevisiae deletion strains, growth OD
structure (smiles),measurement,setting,value
COC(=O)C1=C(C)NC(C)=C(C(=O)OCC(C)C)C1c1ccccc1[N+](=O)[O-] (centres undefined),normalized growth,"locus YAL021C, strain ccr4, hits give low values",0.0808 (active)
same,normalized growth,"locus YAL026C, strain drs2, hits give low values",0.216 (active)
same,normalized growth,"locus YAL030W, strain snc1, hits give low values",0.239 (active)
same,normalized growth,"locus YBL061C, strain skt5, hits give low values",0.19 (active)
same,normalized growth,"locus YBR009C, strain hhf1, hits give low values",0.224 (active)
same,normalized growth,"locus YBR023C, strain chs3, hits give low values",0.176 (active)
same,normalized growth,"locus YBR171W, strain sec66, hits give low values",0.898
same,normalized growth,"locus YBR231C, strain swc5, hits give low values",0.212 (active)
same,normalized growth,"locus YBR279W, strain paf1, hits give low values",0.451 (active)
same,normalized growth,"locus YCL011C, strain gbp2, hits give low values",0.257 (active)
same,normalized growth,"locus YCL016C, strain dcc1, hits give low values",0.462 (active)
same,normalized growth,"locus YCL069W, strain vba3, hits give low values",0.413 (active)
same,normalized growth,"locus YCR088W, strain abp1, hits give low values",0.39 (active)
same,normalized growth,"locus YDL005C, strain med2, hits give low values",0.193 (active)
same,normalized growth,"locus YDL040C, strain nat1, hits give low values",0.953
same,normalized growth,"locus YDR001C, strain nth1, hits give low values",0.468 (active)
same,normalized growth,"locus YDR069C, strain doa4, hits give low values",0.0857 (active)
same,normalized growth,"locus YDR137W, strain rgp1, hits give low values",0.866
same,normalized growth,"locus YDR159W, strain sac3, hits give low values",0.958
same,normalized growth,"locus YDR195W, strain ref2",1.06
same,normalized growth,"locus YDR297W, strain sur2, hits give low values",0.167 (active)
same,normalized growth,"locus YDR334W, strain swr1, hits give low values",0.24 (active)
same,normalized growth,"locus YDR335W, strain msn5, hits give low values",0.814 (active)
same,normalized growth,"locus YDR392W, strain spt3, hits give low values",0.122 (active)
same,normalized growth,"locus YEL003W, strain gim4, hits give low values",0.463 (active)
same,normalized growth,"locus YEL037C, strain rad23, hits give low values",0.296 (active)
same,normalized growth,"locus YEL061C, strain CIN8 (second series), hits give low values",0.33 (active)
same,normalized growth,"locus YER015W, strain faa2, hits give low values",0.177 (active)
same,normalized growth,"locus YER016W, strain bim1, hits give low values",0.52 (active)
same,normalized growth,"locus YER111C, strain swi4, hits give low values",0.945
same,normalized growth,"locus YER155C, strain BEM2 (second series), hits give low values",0.259 (active)
same,normalized growth,"locus YFR010W, strain ubp6, hits give low values",0.382 (active)
same,normalized growth,"locus YGL167C, strain pmr1, hits give low values",0.214 (active)
same,normalized growth,"locus YGL173C, strain kem1, hits give low values",0.098 (active)
same,normalized growth,"locus YGL227W, strain vid30, hits give low values",0.769 (active)
same,normalized growth,"locus YGL240W, strain doc1, hits give low values",0.259 (active)
same,normalized growth,"locus YGL253W, strain hxk2, hits give low values",0.303 (active)
same,normalized growth,"locus YHR013C, strain ard1, hits give low values",0.209 (active)
same,normalized growth,"locus YHR027C, strain rpn1, hits give low values",0.164 (active)
same,normalized growth,"locus YHR030C, strain SLT2, hits give low values",0.472 (active)
same,normalized growth,"locus YHR079C, strain IRE1, hits give low values",0.385 (active)
same,normalized growth,"locus YHR142W, strain chs7, hits give low values",0.209 (active)
same,normalized growth,"locus YJL092W, strain hpr5, hits give low values",0.422 (active)
same,normalized growth,"locus YJL095W, strain BCK1 (second series), hits give low values",0.112 (active)
same,normalized growth,"locus YJL095W, strain BCK1, hits give low values",0.35 (active)
same,normalized growth,"locus YJL115W, strain asf1, hits give low values",0.424 (active)
same,normalized growth,"locus YJL129C, strain trk1, hits give low values",0.852 (active)
same,normalized growth,"locus YJL154C, strain vps35, hits give low values",0.344 (active)
same,normalized growth,"locus YJL164C, strain tpk1, hits give low values",0.16 (active)
same,normalized growth,"locus YJL166W, strain qcr8, hits give low values",0.177 (active)
same,normalized growth,"locus YJL187C, strain SWE1, hits give low values",0.206 (active)
same,normalized growth,"locus YJR066W, strain TOR1, hits give low values",0.57 (active)
same,normalized growth,"locus YKL160W, strain elf1, hits give low values",0.486 (active)
same,normalized growth,"locus YKR026C, strain gcn3, hits give low values",0.559 (active)
same,normalized growth,"locus YKR091W, strain srl3, hits give low values",0.589 (active)
same,normalized growth,"locus YLL001W, strain dnm1, hits give low values",0.42 (active)
same,normalized growth,"locus YLL026W, hits give low values",0.333 (active)
same,normalized growth,"locus YLL041C, strain sdh2, hits give low values",0.279 (active)
same,normalized growth,"locus YLR027C, strain aat2, hits give low values",0.22 (active)
same,normalized growth,"locus YLR113W, strain HOG1, hits give low values",0.308 (active)
same,normalized growth,"locus YLR221C, strain rsa3, hits give low values",0.342 (active)
same,normalized growth,"locus YLR258W, strain gsy2, hits give low values",0.209 (active)
same,normalized growth,"locus YLR262C, strain YPT6 (second series), hits give low values",0.114 (active)
same,normalized growth,"locus YLR320W, strain mms22, hits give low values",0.159 (active)
same,normalized growth,"locus YLR342W, strain FKS1, hits give low values",0.163 (active)
same,normalized growth,"locus YLR357W, strain rsc2, hits give low values",0.452 (active)
same,normalized growth,"locus YLR370C, strain arc18, hits give low values",0.273 (active)
same,normalized growth,"locus YLR384C, strain iki3, hits give low values",0.75 (active)
same,normalized growth,"locus YML120C, strain ndi1, hits give low values",0.978
same,normalized growth,"locus YMR058W, strain fet3, hits give low values",0.0888 (active)
same,normalized growth,"locus YMR125W, strain sto1, hits give low values",0.462 (active)
same,normalized growth,"locus YMR129W, hits give low values",0.633 (active)
same,normalized growth,"locus YMR205C, strain PFK2, hits give low values",0.179 (active)
same,normalized growth,"locus YMR231W, strain pep5, hits give low values",0.141 (active)
same,normalized growth,"locus YNL071W, strain lat1, hits give low values",0.194 (active)
same,normalized growth,"locus YNL183C, strain NPR1, hits give low values",0.561 (active)
same,normalized growth,"locus YNL209W, strain ssb2, hits give low values",0.111 (active)
same,normalized growth,"locus YNL248C, strain rpa49, hits give low values",0.488 (active)
same,normalized growth,"locus YNL322C, strain KRE1 (second series), hits give low values",0.403 (active)
same,normalized growth,"locus YNR049C, strain mso1, hits give low values",0.551 (active)
same,normalized growth,"locus YOR001W, strain rrp6, hits give low values",0.952
same,normalized growth,"locus YOR070C, strain gyp1, hits give low values",0.492 (active)
same,normalized growth,"locus YOR080W, strain dia2, hits give low values",0.958
same,normalized growth,"locus YOR083W, strain WHI5, hits give low values",0.43 (active)
same,normalized growth,"locus YOR106W, strain vam3, hits give low values",0.135 (active)
same,normalized growth,"locus YOR231W, strain MKK1, hits give low values",0.513 (active)
same,normalized growth,"locus YOR265W, strain rbl2, hits give low values",0.204 (active)
same,normalized growth,"locus YOR270C, strain vph1, hits give low values",0.153 (active)
same,normalized growth,"locus YOR290C, strain snf2, hits give low values",0.912
same,normalized growth,"locus YPL051W, strain arl3, hits give low values",0.129 (active)
same,normalized growth,"locus YPL078C, strain atp4, hits give low values",0.94
same,normalized growth,"locus YPL106C, strain sse1, hits give low values",0.299 (active)
same,normalized growth,"locus YPL240C, strain hsp82, hits give low values",0.242 (active)
same,normalized growth,"locus YPL256C, strain CLN2, hits give low values",0.415 (active)
COC(=O)C1=C(C)NC(C)=C([N+](=O)[O-])C1c1ccccc1C(F)(F)F (centres undefined),normalized growth,"locus YAL040C, strain CLN3, hits give low values",0.982
same,normalized growth,"locus YCL061C, strain MRC1 (second series), hits give low values",1
same,normalized growth,"locus YER002W, strain NOP16, hits give low values",0.991
same,normalized growth,"locus YGR078C, strain PAC10, hits give low values",0.94
same,normalized growth,"locus YNL175C, strain NOP13, hits give low values",0.976
same,normalized growth,"locus YNL197C, strain WHI3, hits give low values",1.04
same,normalized growth,"locus YNL224C, strain SQS1, hits give low values",0.987
same,normalized growth,"locus YNL322C, strain KRE1, hits give low values",1.01
same,normalized growth,"locus YOR083W, strain WHI5 (second series), hits give low values",1
same,normalized growth,"locus YPL055C, strain LGE1, hits give low values",1.01

# From PubChem BioAssay AID1159580 (chemical genetic matrix, 2015)
